# Reference: PubChem BioAssay (NCI)
# The panel holds about 83,000 compounds, 20% with a hit somewhere; the sample as a whole holds those more often.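 Note: values are percent growth. 100 is the growth of untreated cells, values between 100 and 0 indicate rising inhibition; between -100 and 0 indicates cell death.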 Activity calls are given as the source filed them. Rule for the calls: active = growth percent below 10; inactive = the rest.
# Tested on: HL-60(TB) leukemia
# Assay: NCI-60 one-dose screen, 48 h (100 = growth as untreated, 0 = no growth, -100 = all killed)
# Settings: 10 µM unless noted
row,Structure (SMILES),growth
1,O=c1cc(-c2ccccc2)oc2cc(OCCCCNCc3ccccc3)cc(O)c12,-65.6% (active)
2,CC(C)c1ccc2c(N)c(C(=O)Nc3ccc(C(F)(F)F)cn3)sc2n1,46.8% (inactive)
3,Clc1cccc(N/N=C/c2c[nH]c3ccccc23)n1,13.8% (inactive)
4,O=CNc1ccc(-n2cnc3cc(-c4ccc(O)cc4)ccc32)cc1,64.2% (inactive)
5,O=C1c2ccccc2C(=O)c2c1c(C(=O)c1ccc(Cl)cc1)n1c2ccc2c3ccccc3ccc21,109% (inactive)
6,CCOc1ccc(/C=N/NC(=O)Cn2nc(Cc3ccc([N+](=O)[O-])cc3)c3onc(C)c3c2=O)cc1,81.5% (inactive)
7,O=C(Cn1c2c(sc1=O)[C@H]1[C@@H](O)[C@@H](O)[C@H](O)[C@@H]1CS2)N1CCOCC1,109% (inactive)
8,COc1ccc(-c2nc(SC(C)C)nc(NCCc3c[nH]c4ccccc34)c2C#N)cc1,31.6% (inactive)
9,COc1cc(NC(=O)c2cc(-c3ccc(F)cc3F)ccc2O)cc(OC)c1OC,15.8% (inactive)
10,Nc1nc(-c2ccccc2)c(N=Nc2ccc(Cl)cc2[N+](=O)[O-])s1,83.8% (inactive)
11,CS(=O)(=O)Nc1cc(-c2ccc3ncnc(Nc4ccc(OCc5cccnc5)c(Cl)c4)c3c2)cnc1Cl,-59.5% (active)
12,Cc1ccc2c(c1)nc(-c1ccccc1)n2CC(=O)N=Nc1c(O)[nH]c2ccc(Cl)cc12,46.2% (inactive)
13,COc1ccc2c(c1)c(/C=N/Nc1ccc3ccccc3n1)cn2C,-57.7% (active)
14,N#Cc1ccc(C(=O)NNC(=O)CSc2nc3sc4c(c3c(=O)n2-c2ccc(Cl)cc2)CCCC4)cc1,67.2% (inactive)
15,COc1cc2nc(SCc3ccccc3)n(-c3ccc(Cl)cc3)c(=O)c2cc1OC,34.8% (inactive)
16,CC(C)Sc1nc(NCCc2c[nH]c3ccccc23)c(C#N)c(-c2ccccc2)n1,19.3% (inactive)
17,O=C1Nc2ccc(Cl)cc2/C1=C/c1cccc(OCc2ccccn2)c1,-25% (active)
18,CN1C(=O)/C(=C/c2nccs2)SC1=S,89% (inactive)
19,CC1=C(C(=O)OCc2ccccc2)C(c2cccc3ccccc23)n2c(nc3ccccc32)N1 (stereo not given),1.4% (active)
20,CN(C)c1ccc(/C=C/c2nc3ccccc3c(=O)n2CC(=O)Nc2ccccc2)cc1,91.8% (inactive)

row,Structure (SMILES),growth
1,Cc1cccc(C)c1Nc1nnc(-c2c[nH]c3ccccc23)o1,97.2% (inactive)
2,O=S(=O)(Nc1ncccn1)c1ccc(-n2c(-c3ccccc3)nc(-c3ccccc3)c2-c2ccccc2)cc1,95.5% (inactive)
3,N#CC1=C(c2ccco2)Nc2c(c(-c3ccccc3)nn2-c2ccccc2)C12C(=O)Nc1ccc(Cl)cc12 (stereo not given),43.8% (inactive)
4,Cc1cccc2cc(-c3cc(-c4ccccc4)nc(=S)[nH]3)c(Cl)nc12,58.9% (inactive)
5,CC(C)C(C(=O)O)n1c(O)c(/C=C2/C=c3cc4c(cc3=NC2=O)OCO4)sc1=S (stereo not given),105% (inactive)
6,O=C(Nc1ccccc1)N1CCN(c2cc(-c3cn(-c4ccccc4)nc3-c3cccc(O)c3)ccn2)CC1,23.3% (inactive)
7,N#C/C(=C1/C(=O)Nc2ccccc21)c1nnc(NC(=O)c2ccc(-n3c(=O)[nH]c4ccccc4c3=O)cc2)s1,7.15% (active)
8,CONC[C@]1(C)C=C2C(=O)[C@](C)(O)C3(CC3)C(C)=C2[C@H]1O,-29.3% (active)
9,C#CCOc1cc(N(CC)CC)ccc1C(C(=O)NC(C)(C)C)N(C(=O)C1CCc2cc(F)ccc2O1)c1ccccc1Br (stereo not given),21.7% (inactive)
10,C/C(=N\N=C\c1ccc(Cl)c([N+](=O)[O-])c1)c1ccc2c(c1)Nc1ccccc1S2,51% (inactive)
11,COc1cc2c(c(OC)c1OC)C(=O)CC(c1cccc(NC(=O)c3cc(N)ccc3Cl)c1)O2 (stereo not given),52.2% (inactive)
12,O=C(Nc1nc2ccc([N+](=O)[O-])cc2s1)Nc1ccccc1F,-8.08% (active)
13,O=C(NO)c1ccc(CNC(=O)[C@H]2Cc3c([nH]c4ccccc34)[C@H](c3ccccc3)N2)cc1,0.371% (active)
14,Cc1ccc(/C=C/c2n(Cc3ccc4ccccc4c3)c3ccccc3[n+]2Cc2ccc3ccccc3c2)cc1,-45.5% (active)
15,O/N=C(\CSc1nnc(-c2c[nH]c3ccccc23)n1-c1ccccc1)c1ccc(Br)cc1,-36.3% (active)
16,C=C1CCC2C3(C)COC(c4cccc(F)c4)OC3CCC2(C)C1C/C=C1/C(=O)OCC1O (stereo not given),4.43% (active)
17,CSc1ccc(C(=O)Nc2ccc3nnn(/C(C#N)=C/c4ccccn4)c3c2)cc1,6.83% (active)
18,O=C1Nc2cc(-c3ccc(NS(=O)(=O)c4ccc([N+](=O)[O-])cc4)cc3)ccc2/C1=C/c1ccc[nH]1,13.7% (inactive)
19,Cc1ccc(-c2cc(-c3cc4ccccc4nc3Cl)[nH]c(=S)n2)cc1,11.6% (inactive)
20,O=C(/C=C/Nc1ccc(Cl)cc1)c1ccc2c(c1)Nc1ccccc1S2,92.7% (inactive)
